# ChEMBL document CHEMBL1961873, “Compounds: GSK PKIS; Assays: Nanosyn kinase panel” (2012)
# Several values for one entry are separate records, joined by “and”; a condition that tells them apart may be missing. Equal values may be shown once.
# Assays:
# [1] = biological target: T1, Muscle, skeletal receptor tyrosine-protein kinase (Homo sapiens) (UniProt O15146); settings: at 1 µM;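 further: reported value is the mean percent inhibition of MuSK kinase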
# T1 sequence (whole entry): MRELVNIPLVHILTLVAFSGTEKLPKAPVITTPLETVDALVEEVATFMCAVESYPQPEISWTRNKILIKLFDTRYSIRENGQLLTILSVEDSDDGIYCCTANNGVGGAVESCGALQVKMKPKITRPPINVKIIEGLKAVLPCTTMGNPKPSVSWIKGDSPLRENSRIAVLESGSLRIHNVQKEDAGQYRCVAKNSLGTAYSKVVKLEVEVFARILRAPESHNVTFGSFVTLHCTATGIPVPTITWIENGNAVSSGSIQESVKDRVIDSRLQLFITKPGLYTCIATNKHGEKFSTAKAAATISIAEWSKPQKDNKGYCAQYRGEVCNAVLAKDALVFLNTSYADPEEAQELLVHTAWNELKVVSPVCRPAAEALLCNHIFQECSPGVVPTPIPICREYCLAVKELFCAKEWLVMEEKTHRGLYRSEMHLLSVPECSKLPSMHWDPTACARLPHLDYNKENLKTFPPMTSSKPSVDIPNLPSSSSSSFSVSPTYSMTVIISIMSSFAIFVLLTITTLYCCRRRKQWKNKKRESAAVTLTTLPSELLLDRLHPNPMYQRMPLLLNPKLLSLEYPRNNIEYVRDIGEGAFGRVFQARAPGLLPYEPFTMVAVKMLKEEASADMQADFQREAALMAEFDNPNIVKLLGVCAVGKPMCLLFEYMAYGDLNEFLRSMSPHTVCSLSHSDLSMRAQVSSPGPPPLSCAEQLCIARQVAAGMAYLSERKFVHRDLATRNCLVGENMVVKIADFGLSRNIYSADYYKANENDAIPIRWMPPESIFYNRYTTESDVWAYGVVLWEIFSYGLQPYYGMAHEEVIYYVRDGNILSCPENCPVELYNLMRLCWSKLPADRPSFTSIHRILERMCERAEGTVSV
# [2] = biological target: Platelet-derived growth factor receptor alpha (Homo sapiens) (UniProt P16234); settings: at 0.1 µM
# [3] = biological target: Platelet-derived growth factor receptor alpha (Homo sapiens) (UniProt P16234); settings: at 1 µM
# [4] = tested on: Platelet-derived growth factor receptor alpha (Homo sapiens), P16234 [D842V]; settings: at 0.1 µM
# [5] = tested on: Platelet-derived growth factor receptor alpha (Homo sapiens), P16234 [D842V]; settings: at 1 µM
# [6] = tested on: Platelet-derived growth factor receptor alpha (Homo sapiens), P16234 [T674I]; settings: at 0.1 µM
# [7] = tested on: Platelet-derived growth factor receptor alpha (Homo sapiens), P16234 [T674I]; settings: at 1 µM
# [8] = tested on: Platelet-derived growth factor receptor alpha (Homo sapiens), P16234 [V561D]; settings: at 0.1 µM
# [9] = tested on: Platelet-derived growth factor receptor alpha (Homo sapiens), P16234 [V561D]; settings: at 1 µM
# [10] = biological target: Platelet-derived growth factor receptor beta (Homo sapiens) (UniProt P09619); settings: at 0.1 µM;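 further: reported value is the mean percent inhibition of the kinase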
# Sequence of Platelet-derived growth factor receptor beta (Homo sapiens) (P09619 whole entry): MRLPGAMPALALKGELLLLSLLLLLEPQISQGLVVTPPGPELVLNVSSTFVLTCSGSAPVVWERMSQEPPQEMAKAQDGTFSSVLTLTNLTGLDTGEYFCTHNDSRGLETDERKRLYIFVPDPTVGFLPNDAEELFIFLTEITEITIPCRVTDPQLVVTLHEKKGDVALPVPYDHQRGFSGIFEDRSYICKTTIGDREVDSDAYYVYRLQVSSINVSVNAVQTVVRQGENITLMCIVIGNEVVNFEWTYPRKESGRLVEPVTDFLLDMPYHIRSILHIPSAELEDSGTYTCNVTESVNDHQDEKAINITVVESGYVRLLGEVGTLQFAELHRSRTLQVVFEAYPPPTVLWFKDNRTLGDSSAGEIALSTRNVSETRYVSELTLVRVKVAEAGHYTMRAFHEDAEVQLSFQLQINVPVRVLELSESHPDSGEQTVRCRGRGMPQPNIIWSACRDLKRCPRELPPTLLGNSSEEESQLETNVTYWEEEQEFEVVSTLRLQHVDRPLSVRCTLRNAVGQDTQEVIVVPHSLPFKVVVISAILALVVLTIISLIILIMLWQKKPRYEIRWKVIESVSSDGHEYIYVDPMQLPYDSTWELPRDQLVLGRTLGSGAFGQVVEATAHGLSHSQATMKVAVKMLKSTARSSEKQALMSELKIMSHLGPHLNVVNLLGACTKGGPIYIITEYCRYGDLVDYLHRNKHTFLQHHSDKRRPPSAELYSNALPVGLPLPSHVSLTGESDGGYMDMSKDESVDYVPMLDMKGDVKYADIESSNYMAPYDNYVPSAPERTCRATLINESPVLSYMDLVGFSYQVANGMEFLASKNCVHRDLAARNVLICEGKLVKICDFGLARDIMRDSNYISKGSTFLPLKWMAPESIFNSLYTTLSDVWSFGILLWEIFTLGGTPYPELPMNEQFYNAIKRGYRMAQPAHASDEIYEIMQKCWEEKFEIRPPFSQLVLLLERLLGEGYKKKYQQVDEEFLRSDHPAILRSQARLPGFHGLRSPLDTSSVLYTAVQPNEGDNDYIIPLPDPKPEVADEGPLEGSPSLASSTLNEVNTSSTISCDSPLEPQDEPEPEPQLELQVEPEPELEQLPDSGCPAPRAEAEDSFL
# Sequence of Platelet-derived growth factor receptor alpha (Homo sapiens), P16234 [T674I] (P16234 whole entry T674I): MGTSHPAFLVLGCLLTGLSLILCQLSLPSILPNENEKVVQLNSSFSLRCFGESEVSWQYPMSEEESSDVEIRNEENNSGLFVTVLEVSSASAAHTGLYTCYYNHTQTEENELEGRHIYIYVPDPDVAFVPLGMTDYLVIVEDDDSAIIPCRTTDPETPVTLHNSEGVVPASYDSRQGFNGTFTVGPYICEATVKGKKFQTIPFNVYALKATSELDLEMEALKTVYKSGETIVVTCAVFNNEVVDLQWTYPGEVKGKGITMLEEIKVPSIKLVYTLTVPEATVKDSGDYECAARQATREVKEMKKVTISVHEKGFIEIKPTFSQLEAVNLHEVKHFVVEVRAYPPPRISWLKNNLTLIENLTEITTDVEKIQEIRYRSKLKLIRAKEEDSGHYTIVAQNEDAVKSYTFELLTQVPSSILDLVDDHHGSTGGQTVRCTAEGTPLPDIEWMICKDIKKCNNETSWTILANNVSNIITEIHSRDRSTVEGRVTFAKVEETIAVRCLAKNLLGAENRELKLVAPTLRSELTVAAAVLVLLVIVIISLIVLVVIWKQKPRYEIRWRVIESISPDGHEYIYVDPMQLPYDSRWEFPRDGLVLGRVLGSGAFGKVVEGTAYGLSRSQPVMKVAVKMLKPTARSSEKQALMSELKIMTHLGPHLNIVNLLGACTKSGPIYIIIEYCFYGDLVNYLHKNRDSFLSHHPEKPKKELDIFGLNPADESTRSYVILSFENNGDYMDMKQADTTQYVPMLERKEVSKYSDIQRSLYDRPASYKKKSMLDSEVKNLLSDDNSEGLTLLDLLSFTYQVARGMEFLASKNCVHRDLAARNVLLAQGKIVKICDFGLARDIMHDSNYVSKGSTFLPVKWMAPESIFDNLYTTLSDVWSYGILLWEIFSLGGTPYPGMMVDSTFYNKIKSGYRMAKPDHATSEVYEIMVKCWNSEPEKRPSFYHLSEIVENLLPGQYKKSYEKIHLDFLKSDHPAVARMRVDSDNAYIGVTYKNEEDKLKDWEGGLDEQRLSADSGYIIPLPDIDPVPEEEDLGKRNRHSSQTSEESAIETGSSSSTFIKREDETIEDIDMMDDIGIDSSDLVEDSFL
# Sequence of Platelet-derived growth factor receptor alpha (Homo sapiens), P16234 [V561D] (P16234 whole entry V561D): as the sequence (P16234 whole entry T674I) above, with V561D, I674T counted along it
# Sequence of Platelet-derived growth factor receptor alpha (Homo sapiens) (P16234 whole entry): as the sequence (P16234 whole entry T674I) above, with I674T counted along it
# Sequence of Platelet-derived growth factor receptor alpha (Homo sapiens), P16234 [D842V] (P16234 whole entry D842V): as the sequence (P16234 whole entry T674I) above, with I674T, D842V counted along it
Compound,inhibition [1],inhibition [2],inhibition [3],inhibition [4],inhibition [5],inhibition [6],inhibition [7],inhibition [8],inhibition [9],inhibition [10]
CN1CCC(n2cnc(-c3ccc(F)cc3)c2-c2ccnc(NCCO)n2)CC1,3.41%,13.6%,14.4%,5.63%,8.15%,7.46%,9.01%,7.95%,3.97%,8.62%
N#Cc1ccc2c(-c3ccnc(NC4CC4)n3)c(-c3ccc(F)cc3)nn2c1,-0.28%,2.76%,11.6%,-0.1%,6.91%,6.42%,6.15%,1.97%,8.16%,2.34%
O=C(Nc1n[nH]c2nnc(-c3cccnc3)cc12)C1CC1,-0.99%,-0.04%,5.88%,2.16%,2.26%,1.36%,6.43%,1.61%,3.69%,1.07%
CC1=C(C(=O)Nc2ccc3[nH]nc(C)c3c2)C(c2ccc(C(F)(F)F)cc2)CC(=O)N1 (stereo not given),23.7%,7.08%,19.3%,2.09%,6.76%,2.02%,1.41%,-0.51%,8.12%,8.62%
NS(=O)(=O)c1ccc(N/N=C2\C(=O)Nc3cccc(CCc4ccncc4)c32)cc1,24.2%,33.5%,60.7%,16.9%,58.5%,6.75%,34.6%,26.3%,72.3%,29.6%
N#Cc1cccc(Nc2ncc(-c3ccccc3)o2)c1,2.86%,5.63%,17%,1.11%,3.47%,6.26%,36.3%,16.2%,36.8%,7.37%
NS(=O)(=O)c1cccc(N/C=C2\C(=O)Nc3ccccc32)c1,12.1%,7.39%,26.2%,4.57%,15.1%,9.22%,46.1%,5.48%,31.2%,4.88%
CCS(=O)(=O)c1ccc(OC)c(Nc2ncc(-c3cccc(F)c3)o2)c1,16.3%,21.1%,70.7%,11.3%,41.5%,5.36%,17.3%,21.4%,68.7%,35.7%
COc1c(C(N)=O)cc(-c2ccc(Cl)cc2)cc1-c1ccc(S(N)(=O)=O)cc1,7.45%,3.49%,9.97%,2.3%,2.99%,2.39%,4.51%,3.68%,5.56%,2.5%
CN(C)CCNC(=O)Nc1ccc(N(C)c2ccnc(Nc3ccc(CS(C)(=O)=O)cc3)n2)cc1,10.1%,19.4%,54%,9.49%,36.1%,9.77%,42.5%,39.2%,67.4%,28.4%
Nc1nccc(-c2c(-c3ccc(F)cc3)ncn2C2CCNCC2)n1,4.78% and 1.25%,1.26% and 2.55%,32.6% and 7.91%,3.48% and 2.03%,9.35% and 6.11%,-2.56% and 3.91%,1.13% and 1.39%,4.62% and 3.92%,19.5% and 6.51%,3.91% and 1.3%
COc1ccc(Nc2ncc(-c3ccccc3)o2)cc1OC,19.2%,25.9%,68.6%,5.83%,28.4%,42.2%,94.4%,48.8%,77%,25.5%
COc1cc2c(cc1Nc1nc(Nc3cccc(F)c3C(N)=O)c3cc[nH]c3n1)N(C(=O)CN1CCN(C(C)C)CC1)CC2,8.69%,-1.51%,15.2%,-0.49%,1.55%,2.01%,2.59%,-0.47%,11.6%,1.46%
CC(C)c1ccc(-c2cc(-c3c[nH]nc3-c3ccccn3)ccn2)cc1,6.85%,10%,19.8%,5.82%,34.2%,4.22%,3.25%,5.56%,20.6%,3.19%
Cc1cc(O)cc(C)c1/C=C/c1cncc(C(N)=O)c1,3.91%,13%,39.4%,3.88%,16.3%,4.15%,4.33%,21%,55.5%,9.04%
CCOc1ccc2c(-c3ccnc(Nc4cc(OC)cc(C(F)(F)F)c4)n3)cnn2n1,5.37%,6.45%,30%,2.97%,18.4%,2.28%,8.05%,6.9%,33.4%,7.05%
CS(=O)(=O)CCNCc1ccc(-c2ccc3ncnc(Nc4ccc(OCc5cccc(C(F)(F)F)c5)cc4)c3c2)o1,9.15%,9.67%,15.9%,0.59%,1.85%,5.53%,12.3%,4.16%,14.6%,7.32%
O=C1Nc2ccccc2/C1=C1\CCc2cc(O)ccc21,32.1%,23%,63.2%,7.24%,34.7%,45.7%,97.7%,32.4%,64.8%,11.3%
COc1cccc(-n2ncc3c(N/N=C/c4ccc(C(=O)NCCN(C)C)cc4)ncnc32)c1,80.3%,42.3%,74.1%,55.7%,88.8%,20.5%,78.5%,44%,85.5%,62.4%
